HTT ATP protect: qHTS Multiplex Assay to Identify Dual Action Probes in a Cell Model of Huntington: Cytoprotection (ATP); Potency, µM (highest dose often 56.4 µM), without a hit: cytoprotection (ATP increase), hits mostly activators; 0.14% of 230,000 active; PC12 HTT-Q103 induced, cytoprotection, ATP luminescence, 40 h; also: % of control where 0% means no effect; nearly all actives have a fitted effect of over 45% in size
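PC12 cells stably carrying ecdysone-inducible Htt exon 1 (Q103)–GFP were induced with 100 nM tebufenozide (final) alongside library compounds in a dose series. Cytoprotection was scored as retained ATP by ATPlite luminescence.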
Lamin A splicing: qHTS Assay for Modulators of Lamin A Splicing; HeLa LMNA splicing GFP/RFP minigene ratio, 48 h; Potency, µM (doses to about 46.1 µM), for inactives: at the highest dose ratio change, negative = inhibition, hits mostly inhibitors; 0.01% of 200,000 active; AID 1487, 2009; active = well fitted inhibition curve with a large enough effect in the signal ratio, with a control signal flat, not every such curve was filed as active; inconclusive = small, poorly fitted or top-dose-only effect, or effect the other way, or a change in a side signal; the % refers to the signal ratio; also: % is scaled to controls: 0 for no effect and ±100 for the full control effect
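Read-out is the ratio of GFP to DsRed2 object intensity, acquired by 488 nm laser-scanning cytometry on HeLa lamin A-EGFP minigene reporter cells. Compound incubation 48 hrs at 37 °C in Opti-MEM with 2% FBS; DMSO 0.5% final.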
ALDH1A1 inh: qHTS Assay for Inhibitors of Aldehyde Dehydrogenase 1 (ALDH1A1). Aldehyde dehydrogenase 1A1 (Homo sapiens), P00352. Potency, µM (series often up to 75.3 µM), without a hit: at the top dose activity, negative = inhibition, most hits filed as inhibitors. Purified ALDH1A1, NADH fluorescence, propionaldehyde substrate. 7.3% of 220,000 active; active = well fitted inhibition curve with a large enough effect, not every such curve was filed as active; inconclusive = small, poorly fitted or top-dose-only effect, or another doubt; inactive = no such curve, though single readings can be large or run the other way;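 also: plate controls were no enzyme wells and a reference inhibitor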
Target sequence (P00352 whole entry, looked up): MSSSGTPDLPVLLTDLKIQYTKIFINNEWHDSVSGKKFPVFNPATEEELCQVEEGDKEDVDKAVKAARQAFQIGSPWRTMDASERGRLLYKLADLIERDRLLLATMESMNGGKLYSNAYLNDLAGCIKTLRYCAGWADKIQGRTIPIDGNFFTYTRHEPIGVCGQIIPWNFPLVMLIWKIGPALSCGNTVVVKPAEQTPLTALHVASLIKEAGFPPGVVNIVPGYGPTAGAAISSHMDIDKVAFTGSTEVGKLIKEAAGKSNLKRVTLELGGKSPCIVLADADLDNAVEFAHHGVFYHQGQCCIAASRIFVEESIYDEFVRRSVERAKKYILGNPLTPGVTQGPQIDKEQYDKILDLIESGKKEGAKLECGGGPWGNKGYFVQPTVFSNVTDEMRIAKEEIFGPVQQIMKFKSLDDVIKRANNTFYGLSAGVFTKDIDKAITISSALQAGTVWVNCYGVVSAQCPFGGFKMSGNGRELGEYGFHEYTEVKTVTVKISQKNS
KinaseGlo FLuc: Counterscreen for Luciferase (Kinase-Glo TM) Inhibition; Kinase-Glo luciferase, ATP luminescence, 8 min; Potency, µM (highest dose often 38.3 µM), inactives show at the highest dose activity change, negative = inhibition, actives largely listed as inhibitors; 0.28% of 200,000 active; also: % is scaled to controls: 0 for no effect and ±100 for the full control effect; nearly all actives have a fitted effect of over 60% in size
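Kinase-Glo luciferase light output from ATP and luciferin was measured with 10 uM ATP, within the enzyme's linear range. Buffer: 50 mM imidazole pH 7.2, 50 mM KCl, 7 mM MgCl2, 0.01% Tween 20, 0.05% BSA; luminescence read after 8 min at ambient temperature.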
HPGD inh: qHTS Assay for Inhibitors of HPGD (15-Hydroxyprostaglandin Dehydrogenase). purified HPGD, NADH fluorescence kinetic, PGE2 substrate. 4.3% of 150,000 active. Potency, µM, without a hit: top-dose activity change, negative = inhibition, usual class: inhibitors. AID 894, 2007. 15-hydroxyprostaglandin dehydrogenase [NAD(+)] (Homo sapiens), P15428; active = well fitted inhibition curve with a large enough effect, not every such curve was filed as active; inconclusive = small, poorly fitted or top-dose-only effect, or another doubt; inactive = no such curve, though single readings can be large or run the other way; also: % is scaled to controls: 0 for no effect and ±100 for the full control effect
Target sequence (P15428 whole entry, looked up): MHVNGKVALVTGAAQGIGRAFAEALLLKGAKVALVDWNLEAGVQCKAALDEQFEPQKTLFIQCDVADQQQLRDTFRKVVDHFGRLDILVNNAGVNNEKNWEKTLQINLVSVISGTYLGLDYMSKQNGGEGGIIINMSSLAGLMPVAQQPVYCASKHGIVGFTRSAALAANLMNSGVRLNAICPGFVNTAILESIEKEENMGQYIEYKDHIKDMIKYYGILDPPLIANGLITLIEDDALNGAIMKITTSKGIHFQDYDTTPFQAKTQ
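NADH formation kinetics: reaction with 30 uM PGE2 and 1 mM NAD+ (final), 20 nM enzyme, Tris-HCl pH 8 with Tween 20, after 15 min compound preincubation at room temperature. Fluorescence change, last versus first of five reads.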
HTT aggregate: qHTS Multiplex Assay to Identify Dual Action Probes in a Cell Model of Huntington: Aggregate Formation (GFP). PC12 HttQ103-GFP aggregates, Acumen cytometry, 40 h. Potency, µM (series often up to 46.1 µM), inactives show at the highest dose activity change, negative = inhibition, usual class: inhibitors. 1.1% of 220,000 active. AID 1688, 2009; also: % is scaled to controls: 0 for no effect and ±100 for the full control effect; nearly all actives have a fitted effect of over 60% in size
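Quantitative HTS on tebufenozide-induced (100 nM) PC12 cells stably expressing polyQ103 Huntingtin exon 1–GFP. Reduction of bright GFP aggregates, detected by laser scanning cytometry after lysis, identified actives across the titration.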
Starred values were filed as active, the others as inactive; ? = inconclusive; nt = no result shown; [ ] = another dose, or the depositor's remark. In the library only some 9% were active in any assay of this set; here they are far more common. Unless noted, calls follow the shape of the dose curve; as a rule, active = well fitted curve in the direction sought with a large enough effect; inconclusive = small, poorly fitted or top-dose-only effect, or another doubt; inactive = no such curve, though single readings can be large; an effect the other way counts as inactive or inconclusive. Potency is read from the fitted curve at half-maximal effect.

SMILES	HTT ATP protect	Lamin A splicing	ALDH1A1 inh	KinaseGlo FLuc	HPGD inh	HTT aggregate
O=C(NC(=S)Nc1ccc2c(c1)OCCO2)c1ccccc1	-54%	13%	22µM*	-6%	-16%	18%
CC(=O)Nc1ccc(C(=O)Nc2cc(C(F)(F)F)ccc2-n2cnc3ccccc32)cc1	-9%[10 µM]	?	?	3%	14µM*	-3%
CN1/C(=C\C(=O)Nc2ccc(F)cc2)C(C)(C)c2ccccc21	-25%[10 µM]	-21%	-2%	nt	nt	6.3µM*
Cc1ccc(NC(=O)CCC(=O)OCC(=O)c2ccc(Oc3ccc([N+](=O)[O-])cc3)cc2)c(C)c1	1%	1%	22µM*	-4%	-5%	-4%
N/C(=N\OC(=O)CC1CCCCC1)c1cccc([N+](=O)[O-])c1	5%[10 µM]	6%	13µM*	0%	-10%	10%
C/C(CC(=O)Nc1ccc(C)c(Cl)c1)=N\NC(=O)Cc1cnc(N)s1	-5%[10 µM]	-14%[46 µM]	11%	-3%	nt	4%[9.22 µM]
COc1ccc(-c2nsc(SCC(=O)NCc3ccc4c(c3)OCO4)n2)cc1	-7%[10 µM]	-13%	-3%	7%	-12%	-9%
CN(C)/C=C1\C(=O)N(c2ccc([N+](=O)[O-])cc2)N=C1c1ccccc1	0%[10 µM]	?	25µM*	-6%	-13%	-13%
CC(C)(C)c1ccc(NS(=O)(=O)c2ccc(N)cc2)cc1	1%[10 µM]	nt	-12%[13.5 µM]	-4%[7.66 µM]	-8%	4%[9.22 µM]
Cc1ccc(C(=O)COC(=O)CNC(=O)CNC(=O)c2ccc(C)cc2)cc1	15%[10 µM]	?	12%	-6%	-1%	-8%
COc1cccc2c1OC(=O)CC2c1ccccc1C (configuration not stated)	6%[96.6 µM]	nt	-11%[120 µM]	2%[39.9 µM]	?	nt
COc1cccc(NC(=O)CSc2ncnc3c2cnn3Cc2ccccc2)c1	-57%	-2%	?	-3%	-29%	14%
Cc1ccc(CC(=O)N2CCC(c3nc4c(nnn4Cc4ccccc4)c(=O)[nH]3)CC2)cc1	16%[10 µM]	7%	-7%	1%	?	?
N#Cc1c(-c2ccccc2)nc(SCc2nc(N)nc(N3CCCCC3)n2)[nH]c1=O	-21%	-4%	-5%	2%	?	3%
CCOc1ccc2nc(/N=C/c3c(C)[nH]n(-c4ccc(C)cc4)c3=O)sc2c1	-15%[10 µM]	-7%	-6%	7.9µM*	?	-3%
Cc1ccccc1OCc1nnc(SCC(=O)Nc2ccc3nc(SCC(=O)Nc4ccccc4)sc3c2)n1C	nt	?	13µM*	6%	-12%	19%
O=c1c2cn[nH]c2nc(SCc2ccccc2F)n1-c1ccc(Br)cc1	nt	?	?	3%	0%	13µM*
CC(C)CCN1CN(S(=O)(=O)c2cccs2)c2nc3ccccc3nc21	-2%	2%	28µM*	-1%	-7%	-3%
O=C(CN1CC(=O)Oc2ccccc21)OCC(=O)c1ccc(F)cc1	2%	?	20µM*	-1%	nt	-3%
CC(C)(C)c1ccc(/C=C2/SC(N3CCCC3)=NC2=O)cc1	-22%[10 µM]	nt	?	nt	nt	-17%[9.22 µM]
O=C(CCN1CCN(c2ccccc2F)CC1)c1ccc(Br)cc1	-31%	?	?	nt	nt	8%
CSc1nsc(NC(=O)Cc2ccccc2)n1	-14%[0.074 µM]	?	?	-5%	-17%	-30%
Brc1ccc(OCCCN2CCOCC2)cc1	13%[10 µM]	7%	-11%	-3%	6%	-2%
Cc1ccc(S(=O)(=O)N(CC(=O)NCCSCc2ccco2)c2ccc(F)cc2)cc1	-13%	nt	28µM*	nt	nt	-8%
Cc1cc(CNCc2c(C(=O)N3CCCCCCC3)nc3ccc(Cl)cn23)nn1C	-19%[10 µM]	11%[46 µM]	16µM*	-1%	nt	-7%[9.22 µM]
SMILES	HTT ATP protect	Lamin A splicing	ALDH1A1 inh	KinaseGlo FLuc	HPGD inh	HTT aggregate
COc1ccc(C(=O)N/N=C/c2sc(N3CCOCC3)nc2-c2ccccc2)cc1OC	-47%	-16%[46 µM]	-12%	-2%	nt	-19%
Clc1cc(Cl)c2nc(N3CCCCC3)sc2c1	-20%	-7%	22µM*	-8%	22µM*	-26%
COC(=O)CN1C(=O)C2(C(C#N)=C(N)Oc3ccccc32)C2=C1CC(C)(C)CC2=O (configuration not stated)	0%	12%	6.3µM*	8%	-1%	-2%[1.84 µM]
Brc1ccc(C2C3=C(Nc4ncnn42)c2ccccc2OC3c2ccncc2)cc1 (configuration not stated)	-61%	?	11%	-3%	-10%	10µM*
Cc1cccc(C)c1NC(=O)C(c1ccccc1)N1CCOCC1 (configuration not stated)	26%[10 µM]	-13%	8%	-1%	-6%	-32%
O=c1[nH]nc(Cc2ccc(Cl)cc2)c2ccccc12	2%[10 µM]	?	5%	-3%	-12%	-31%
Nc1nc(N)c2nc(-c3ccccc3)c(N)nc2n1	-93%	?	?	-1%	?	4%
Clc1cc(Cl)cc(Nc2ncn[nH]2)c1	-1%[10 µM]	-3%	5%	2%	-8%	-19%
Cc1ccc(C)c(CN2CCCN(C(=O)Cn3ncc4c3-c3ccccc3OC4)C2)c1	-13%	-4%	0%	1%	-6%	0%
O=c1cc(-c2ccccc2)n(S(=O)(=O)c2ccccc2)o1	-18%	17%	25µM*	-1%	-18%	-14%
Cc1ccc(S(=O)(=O)CCSC(=N)N)cc1	nt	?	0.11µM*	-1%	nt	nt
Cc1nc(SCC(=O)c2cccc([N+](=O)[O-])c2)n[nH]1	11%[10 µM]	-8%	?	2%	-28%	?
CN(C)S(=O)(=O)c1ccc(C(=O)Nc2ccc(CCC(=O)N3CCCC3)cc2)cc1	-9%	-9%	22µM*	4%	16µM*	-24%
CCOC(=O)c1ccc(NC(=O)CN2CCN(CCN=CC3=C(O)CC(C)(C)CC3=O)CC2)cc1	-4%[10 µM]	-1%	?	7%	-15%	3%
Cc1ccccc1NC(=S)NNc1ncc(C(F)(F)F)cc1Cl	12%	?	10µM*	16%	-13%	?

Screens (PubChem)
